Source: the supplement of paper PMC11732987, “Enantioselective OTUD7B fragment discovery through chemoproteomics screening and high-throughput optimisation” (Communications Chemistry, 2025)

Experiments:
Assay in all cases: log2 ratio of Biotin-Ahx-Ub-VS probe labelling (fragment/DMSO); higher = less target engagement (more negative = stronger competition), active = hit call of the paper (q ≤ 0.05, log2 ratio ≤ -1)
Settings in all cases: compound concentration: 200 uM; treatment time: 3 h
[1] = target: USP34 (UniProt Q70CQ2)
USP34, sequence (Q70CQ2 whole entry, the tested form may be a part): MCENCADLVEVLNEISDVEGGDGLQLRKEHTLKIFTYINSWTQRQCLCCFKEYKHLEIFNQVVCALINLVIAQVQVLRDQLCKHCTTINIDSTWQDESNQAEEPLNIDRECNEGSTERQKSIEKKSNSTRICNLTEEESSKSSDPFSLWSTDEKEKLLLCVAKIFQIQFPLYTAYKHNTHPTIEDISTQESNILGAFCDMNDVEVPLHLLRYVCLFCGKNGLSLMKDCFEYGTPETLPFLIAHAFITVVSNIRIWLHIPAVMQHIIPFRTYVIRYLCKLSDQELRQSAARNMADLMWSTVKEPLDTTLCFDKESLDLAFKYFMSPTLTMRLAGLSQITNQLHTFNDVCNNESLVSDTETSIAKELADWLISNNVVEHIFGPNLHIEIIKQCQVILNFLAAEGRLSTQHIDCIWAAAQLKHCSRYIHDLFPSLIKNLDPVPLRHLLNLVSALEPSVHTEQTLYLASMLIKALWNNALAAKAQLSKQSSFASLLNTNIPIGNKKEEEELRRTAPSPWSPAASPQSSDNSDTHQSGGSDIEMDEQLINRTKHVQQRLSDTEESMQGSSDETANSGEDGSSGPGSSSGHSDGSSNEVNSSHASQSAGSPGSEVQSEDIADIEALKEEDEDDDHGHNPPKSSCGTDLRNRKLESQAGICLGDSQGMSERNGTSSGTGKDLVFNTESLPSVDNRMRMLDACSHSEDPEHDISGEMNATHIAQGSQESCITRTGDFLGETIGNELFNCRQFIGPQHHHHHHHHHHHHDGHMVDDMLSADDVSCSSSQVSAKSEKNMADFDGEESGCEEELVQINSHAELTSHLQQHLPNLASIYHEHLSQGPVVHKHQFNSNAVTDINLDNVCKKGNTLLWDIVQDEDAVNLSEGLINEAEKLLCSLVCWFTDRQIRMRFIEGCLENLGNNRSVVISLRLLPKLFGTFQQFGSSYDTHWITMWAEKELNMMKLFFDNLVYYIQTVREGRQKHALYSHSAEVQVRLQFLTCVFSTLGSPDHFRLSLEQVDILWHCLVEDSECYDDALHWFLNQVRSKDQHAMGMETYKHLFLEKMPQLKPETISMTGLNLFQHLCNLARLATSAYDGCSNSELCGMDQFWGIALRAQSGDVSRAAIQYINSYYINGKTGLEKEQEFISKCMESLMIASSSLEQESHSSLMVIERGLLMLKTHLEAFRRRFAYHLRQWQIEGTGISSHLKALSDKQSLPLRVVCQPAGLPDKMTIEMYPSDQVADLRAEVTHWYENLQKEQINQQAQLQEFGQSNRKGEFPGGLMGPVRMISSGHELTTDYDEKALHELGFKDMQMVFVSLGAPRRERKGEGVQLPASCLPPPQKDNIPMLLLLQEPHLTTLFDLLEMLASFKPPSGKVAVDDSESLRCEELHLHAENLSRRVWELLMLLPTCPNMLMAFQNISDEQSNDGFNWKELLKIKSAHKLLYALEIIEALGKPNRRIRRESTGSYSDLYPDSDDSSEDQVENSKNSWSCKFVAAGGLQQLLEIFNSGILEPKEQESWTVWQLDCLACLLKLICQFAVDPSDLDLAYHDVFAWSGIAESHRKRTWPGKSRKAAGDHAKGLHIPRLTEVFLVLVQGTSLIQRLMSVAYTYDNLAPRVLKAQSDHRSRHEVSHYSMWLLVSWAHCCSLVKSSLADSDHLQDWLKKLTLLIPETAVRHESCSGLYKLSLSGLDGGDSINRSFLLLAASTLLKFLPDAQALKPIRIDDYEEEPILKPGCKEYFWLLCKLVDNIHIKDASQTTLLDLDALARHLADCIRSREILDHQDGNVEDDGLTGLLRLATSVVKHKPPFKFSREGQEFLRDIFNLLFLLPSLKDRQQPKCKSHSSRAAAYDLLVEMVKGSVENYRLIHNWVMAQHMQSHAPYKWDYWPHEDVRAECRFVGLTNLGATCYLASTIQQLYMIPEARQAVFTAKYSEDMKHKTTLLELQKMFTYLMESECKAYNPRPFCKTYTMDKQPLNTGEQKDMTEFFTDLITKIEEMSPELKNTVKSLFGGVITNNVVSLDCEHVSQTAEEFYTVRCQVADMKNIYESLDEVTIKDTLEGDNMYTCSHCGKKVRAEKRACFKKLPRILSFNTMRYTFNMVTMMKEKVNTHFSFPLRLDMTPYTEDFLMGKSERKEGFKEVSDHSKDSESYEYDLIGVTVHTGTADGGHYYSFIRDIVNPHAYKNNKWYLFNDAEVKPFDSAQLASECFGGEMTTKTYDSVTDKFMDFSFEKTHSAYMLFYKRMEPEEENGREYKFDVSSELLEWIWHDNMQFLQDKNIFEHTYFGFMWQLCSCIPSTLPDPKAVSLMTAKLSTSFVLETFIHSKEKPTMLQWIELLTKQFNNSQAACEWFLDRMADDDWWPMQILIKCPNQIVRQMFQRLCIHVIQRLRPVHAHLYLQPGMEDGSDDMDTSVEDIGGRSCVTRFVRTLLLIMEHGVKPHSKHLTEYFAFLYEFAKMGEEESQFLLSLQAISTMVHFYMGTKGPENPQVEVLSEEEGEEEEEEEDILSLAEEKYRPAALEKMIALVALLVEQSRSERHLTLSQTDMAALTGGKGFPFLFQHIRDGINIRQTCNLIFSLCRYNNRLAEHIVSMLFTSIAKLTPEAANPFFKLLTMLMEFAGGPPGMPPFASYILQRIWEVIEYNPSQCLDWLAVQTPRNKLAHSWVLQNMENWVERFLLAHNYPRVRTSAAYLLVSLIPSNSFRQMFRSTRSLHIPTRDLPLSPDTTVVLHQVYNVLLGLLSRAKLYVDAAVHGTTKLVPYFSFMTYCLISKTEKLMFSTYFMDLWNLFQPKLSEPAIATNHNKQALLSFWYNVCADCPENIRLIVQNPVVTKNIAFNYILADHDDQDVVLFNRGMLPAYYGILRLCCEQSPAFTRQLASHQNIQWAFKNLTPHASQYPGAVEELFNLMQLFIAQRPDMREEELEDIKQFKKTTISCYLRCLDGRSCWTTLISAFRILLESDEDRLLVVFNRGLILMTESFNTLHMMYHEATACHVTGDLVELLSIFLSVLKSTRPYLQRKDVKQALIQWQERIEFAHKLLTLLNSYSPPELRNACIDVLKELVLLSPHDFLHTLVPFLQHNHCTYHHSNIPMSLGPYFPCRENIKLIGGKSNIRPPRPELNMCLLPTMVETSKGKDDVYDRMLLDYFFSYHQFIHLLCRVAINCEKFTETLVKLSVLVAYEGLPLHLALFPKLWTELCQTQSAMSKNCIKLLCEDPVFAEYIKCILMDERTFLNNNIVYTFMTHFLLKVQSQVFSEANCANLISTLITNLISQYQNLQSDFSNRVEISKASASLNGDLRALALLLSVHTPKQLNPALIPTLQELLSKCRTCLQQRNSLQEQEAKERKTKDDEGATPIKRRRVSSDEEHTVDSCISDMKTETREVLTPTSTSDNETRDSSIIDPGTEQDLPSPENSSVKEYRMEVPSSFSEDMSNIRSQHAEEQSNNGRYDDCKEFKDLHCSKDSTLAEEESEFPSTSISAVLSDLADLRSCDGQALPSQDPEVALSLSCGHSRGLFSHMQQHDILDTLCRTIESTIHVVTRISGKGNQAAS
Procedure, shortened: (§1)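 HEK293T lysate, 495 µg per sample in Tris/CHAPS/IGEPAL buffer with protease inhibitors, was treated in triplicate with fragment at 200 µM or vehicle for 3 h and then with Biotin-Ahx-Ub-VS at 0.5 µM final for 1 h. Labelled DUBs were NeutrAvidin-enriched, digested with LysC and trypsin, and run by diaPASEF LC-MS/MS. Spectronaut label-free quantities were global-median-normalised, and values are average log2 fragment/vehicle ratios by unpaired t-test on proteins with ≥2 unique peptides.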

[2] = target: T1, USP36 (UniProt Q9P275)
T1 sequence (whole entry): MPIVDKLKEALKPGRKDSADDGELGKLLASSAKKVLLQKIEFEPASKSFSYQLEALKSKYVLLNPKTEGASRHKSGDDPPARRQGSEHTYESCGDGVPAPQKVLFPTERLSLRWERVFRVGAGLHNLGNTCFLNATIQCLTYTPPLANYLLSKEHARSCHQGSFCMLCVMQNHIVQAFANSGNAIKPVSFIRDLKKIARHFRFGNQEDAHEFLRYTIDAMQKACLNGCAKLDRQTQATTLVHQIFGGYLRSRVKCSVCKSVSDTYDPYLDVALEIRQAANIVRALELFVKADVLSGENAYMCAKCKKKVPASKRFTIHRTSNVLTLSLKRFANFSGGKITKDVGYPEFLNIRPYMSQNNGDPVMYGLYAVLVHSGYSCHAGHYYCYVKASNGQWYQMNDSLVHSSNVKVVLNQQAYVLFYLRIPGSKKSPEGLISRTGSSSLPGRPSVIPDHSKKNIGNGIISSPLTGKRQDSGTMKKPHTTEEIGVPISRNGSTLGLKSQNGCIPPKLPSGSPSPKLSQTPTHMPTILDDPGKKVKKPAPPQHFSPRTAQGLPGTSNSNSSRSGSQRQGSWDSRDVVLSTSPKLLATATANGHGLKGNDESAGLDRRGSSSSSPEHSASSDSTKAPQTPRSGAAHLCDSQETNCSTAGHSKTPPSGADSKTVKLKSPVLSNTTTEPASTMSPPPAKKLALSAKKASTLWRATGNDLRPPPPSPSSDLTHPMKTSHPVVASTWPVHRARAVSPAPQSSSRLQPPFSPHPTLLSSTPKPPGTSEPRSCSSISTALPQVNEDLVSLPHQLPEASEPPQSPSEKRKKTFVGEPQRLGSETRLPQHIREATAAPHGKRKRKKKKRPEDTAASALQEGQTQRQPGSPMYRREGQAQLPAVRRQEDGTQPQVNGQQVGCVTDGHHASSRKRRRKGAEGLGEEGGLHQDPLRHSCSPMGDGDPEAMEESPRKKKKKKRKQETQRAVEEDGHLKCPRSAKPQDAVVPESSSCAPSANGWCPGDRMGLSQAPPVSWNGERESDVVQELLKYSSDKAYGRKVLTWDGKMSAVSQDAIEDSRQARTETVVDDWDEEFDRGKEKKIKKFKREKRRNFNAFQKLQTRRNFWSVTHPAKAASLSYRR
Procedure, shortened: as §1

[3] = target: T2, USP38 (UniProt Q8NB14)
T2 sequence (whole entry): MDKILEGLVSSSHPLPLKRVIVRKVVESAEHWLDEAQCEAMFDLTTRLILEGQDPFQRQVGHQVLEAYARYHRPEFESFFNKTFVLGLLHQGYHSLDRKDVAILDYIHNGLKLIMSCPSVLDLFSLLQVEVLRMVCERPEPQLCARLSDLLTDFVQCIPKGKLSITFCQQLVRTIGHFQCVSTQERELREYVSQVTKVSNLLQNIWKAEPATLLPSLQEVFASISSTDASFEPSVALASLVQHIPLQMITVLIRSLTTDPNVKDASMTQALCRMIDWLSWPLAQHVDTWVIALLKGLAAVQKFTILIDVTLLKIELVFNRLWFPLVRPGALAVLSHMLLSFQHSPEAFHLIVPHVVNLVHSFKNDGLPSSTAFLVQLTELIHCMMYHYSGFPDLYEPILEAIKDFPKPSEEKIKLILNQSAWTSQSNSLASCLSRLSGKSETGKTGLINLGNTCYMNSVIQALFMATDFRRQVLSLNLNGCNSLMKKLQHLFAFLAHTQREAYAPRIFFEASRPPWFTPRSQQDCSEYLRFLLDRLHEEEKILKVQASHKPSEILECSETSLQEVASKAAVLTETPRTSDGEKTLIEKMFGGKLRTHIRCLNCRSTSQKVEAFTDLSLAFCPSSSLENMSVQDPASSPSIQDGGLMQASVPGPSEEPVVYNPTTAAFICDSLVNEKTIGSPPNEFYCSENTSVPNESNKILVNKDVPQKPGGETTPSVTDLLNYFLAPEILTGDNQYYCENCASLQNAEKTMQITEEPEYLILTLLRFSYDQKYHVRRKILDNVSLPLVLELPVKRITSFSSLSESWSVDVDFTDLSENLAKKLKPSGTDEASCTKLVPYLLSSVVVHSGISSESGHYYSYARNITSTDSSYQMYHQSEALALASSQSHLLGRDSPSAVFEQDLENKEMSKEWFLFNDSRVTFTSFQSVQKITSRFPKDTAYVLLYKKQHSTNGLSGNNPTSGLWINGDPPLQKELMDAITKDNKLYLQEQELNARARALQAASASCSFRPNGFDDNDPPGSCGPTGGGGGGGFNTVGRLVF
Procedure, shortened: as §1

[4] = target: T3, USP39 (UniProt Q53GS9)
T3 sequence (whole entry): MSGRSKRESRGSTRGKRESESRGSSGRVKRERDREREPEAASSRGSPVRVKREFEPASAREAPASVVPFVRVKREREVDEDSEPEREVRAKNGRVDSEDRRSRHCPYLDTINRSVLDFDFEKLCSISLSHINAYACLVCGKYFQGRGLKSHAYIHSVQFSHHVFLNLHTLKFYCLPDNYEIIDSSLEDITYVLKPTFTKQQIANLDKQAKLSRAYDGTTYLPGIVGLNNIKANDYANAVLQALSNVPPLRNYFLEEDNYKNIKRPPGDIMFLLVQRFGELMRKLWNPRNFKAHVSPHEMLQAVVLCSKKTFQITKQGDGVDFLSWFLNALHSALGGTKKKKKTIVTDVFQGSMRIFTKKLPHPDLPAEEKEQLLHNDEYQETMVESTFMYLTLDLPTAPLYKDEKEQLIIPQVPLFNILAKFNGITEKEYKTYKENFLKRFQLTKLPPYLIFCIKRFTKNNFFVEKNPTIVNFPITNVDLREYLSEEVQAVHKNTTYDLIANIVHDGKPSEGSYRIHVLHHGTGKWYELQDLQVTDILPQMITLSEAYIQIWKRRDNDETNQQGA
Procedure, shortened: as §1

[5] = target: T4, USP4 (UniProt Q13107)
T4 sequence (whole entry): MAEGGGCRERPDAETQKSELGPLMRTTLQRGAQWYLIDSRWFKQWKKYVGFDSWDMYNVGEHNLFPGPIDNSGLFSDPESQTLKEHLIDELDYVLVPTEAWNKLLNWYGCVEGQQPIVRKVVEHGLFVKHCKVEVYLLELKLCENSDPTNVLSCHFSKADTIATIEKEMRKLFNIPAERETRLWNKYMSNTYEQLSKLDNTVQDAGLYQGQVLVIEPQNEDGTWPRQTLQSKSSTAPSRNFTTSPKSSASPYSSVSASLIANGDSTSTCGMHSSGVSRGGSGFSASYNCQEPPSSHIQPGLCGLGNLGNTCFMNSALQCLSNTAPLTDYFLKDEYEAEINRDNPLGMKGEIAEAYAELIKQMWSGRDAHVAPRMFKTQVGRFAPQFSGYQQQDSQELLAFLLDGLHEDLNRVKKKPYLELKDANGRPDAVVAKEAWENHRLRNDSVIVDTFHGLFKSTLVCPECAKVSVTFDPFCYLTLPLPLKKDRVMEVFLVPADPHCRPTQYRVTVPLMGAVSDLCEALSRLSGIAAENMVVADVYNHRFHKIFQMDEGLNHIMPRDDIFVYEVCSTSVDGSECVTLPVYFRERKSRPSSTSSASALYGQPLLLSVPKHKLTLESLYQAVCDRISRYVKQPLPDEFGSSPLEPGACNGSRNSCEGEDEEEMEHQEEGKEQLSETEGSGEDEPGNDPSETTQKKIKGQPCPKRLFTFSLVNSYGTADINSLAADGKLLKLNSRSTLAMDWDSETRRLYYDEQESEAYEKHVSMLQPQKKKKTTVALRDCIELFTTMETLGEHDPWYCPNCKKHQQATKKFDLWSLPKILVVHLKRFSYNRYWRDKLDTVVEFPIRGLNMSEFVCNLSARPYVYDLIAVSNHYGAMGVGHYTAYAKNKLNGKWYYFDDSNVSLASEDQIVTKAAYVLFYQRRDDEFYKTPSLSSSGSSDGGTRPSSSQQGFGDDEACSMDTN
Procedure, shortened: as §1

Measured: log2 ratio of Biotin-Ahx-Ub-VS probe labelling

Cl.O=C(CCl)NCCN1CCc2ccccc21
inactive: [1] -0.536 | [2] -0.231 | [3] -0.723 | [4] 0.178 | [5] -0.666
